Source: PubChem BioAssay
MCF10A rerep: induces DNA re-replication in MCF 10a normal breast cells | MCF 10A DNA re-replication, Hoechst nuclear intensity, 48 h | Potency, µM (series often up to 46.1 µM), inactives show at the top dose activity, positive = re-replication, usual class: activators | 2.9% of 350,000 active; also: % of control where 0% means no effect; nearly all actives have a fitted effect of over 50% in size
ELG1 DNA repair: blocks ELG1-dependent DNA repair in HEK293T cells | Potency, µM (highest dose often 46.1 µM), inactives show top-dose activity change, negative = inhibition, actives largely listed as inhibitors | 2.3% of 330,000 active | AID 504467 | HEK293T ELG1-luciferase reporter, luminescence, 16 h; DNA damage induced by 5-fluorouridine; also: % is scaled to controls: 0 for no effect and ±100 for the full control effect; nearly all actives have a fitted effect of over 55% in size
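Luminescence from the luciferase reporter, measured 30 min after ONE-Glo reagent at room temperature, was the read-out. Beforehand, 2,000 cells per well were exposed for 16 hr at 37 °C to 5-fluorouridine together with compound or vehicle.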
SW480 rereplic: DNA re-replication induction in SW480 cells; 1.8% of 340,000 active; AID 624297; SW480 DNA re-replication, Hoechst DNA content imaging, 48 h; Potency, µM (highest dose often 46.1 µM), without a hit: at the highest dose re-replication activation, most hits filed as activators; also: % of control where 0% means no effect; nearly all actives have a fitted effect of over 55% in size
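Hoechst fluorescence of nuclei (405 nm excitation, 500-530 nm emission) measured by plate-scanning imager after 48 hr compound exposure at 37 C; re-replication scored as increased number of nuclei with elevated intensity.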
Gal4-VP16 FLuc: inhibits Gal4-VP16 luciferase reporter, ROR gamma counter-screen; Drosophila S2 Gal4-VP16 UAS-luciferase, luminescence, 20 h; Potency, µM (titrated, usually from 53.6 µM), without a hit: top-dose activity, negative = inhibition, actives largely listed as inhibitors; 3.5% of 310,000 active; AID 2546;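 also: Gal4-VP16 expression switched on by copper sulfate through the metallothionein promoter; % is scaled to controls: 0 for no effect and ±100 for the full control effect; nearly all actives have a fitted effect of over 50% in size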
RORg inh: blocks mouse ROR gamma transcriptional activity; P51450; Drosophila S2 Gal4-RORgamma UAS-luciferase reporter, 20 h; Potency, µM (series often up to 53.6 µM), inactives show at the highest dose activity change, negative = inhibition, hits mostly inhibitors; 5.4% of 310,000 active; AID 2551; also: % is scaled to controls: 0 for no effect and ±100 for the full control effect; nearly all actives have a fitted effect of over 60% in size
Target sequence (P51450 whole entry, looked up, the tested form may be a part): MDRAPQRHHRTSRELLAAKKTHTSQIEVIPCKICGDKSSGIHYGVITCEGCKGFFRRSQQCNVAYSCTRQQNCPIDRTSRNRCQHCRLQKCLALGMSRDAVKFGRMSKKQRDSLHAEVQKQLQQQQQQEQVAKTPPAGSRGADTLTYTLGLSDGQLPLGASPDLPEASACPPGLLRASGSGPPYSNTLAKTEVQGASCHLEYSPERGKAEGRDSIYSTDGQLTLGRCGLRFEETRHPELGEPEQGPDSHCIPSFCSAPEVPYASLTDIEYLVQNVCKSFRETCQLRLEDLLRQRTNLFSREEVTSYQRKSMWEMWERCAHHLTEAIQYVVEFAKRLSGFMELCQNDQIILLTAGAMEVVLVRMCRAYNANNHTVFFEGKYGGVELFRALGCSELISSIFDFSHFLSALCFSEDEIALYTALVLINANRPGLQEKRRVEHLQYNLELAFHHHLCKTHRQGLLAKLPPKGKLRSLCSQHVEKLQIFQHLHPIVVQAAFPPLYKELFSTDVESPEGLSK
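ROR gamma transcriptional activity was tracked as Gal4-UAS luciferase output in stably transfected Drosophila Schneider cells, with compound added 1 hr before 700 uM copper sulfate induction and a 20 hr ambient-temperature incubation.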
* = called active by the depositor; i = inactive; ? = inconclusive; · = no result shown; [ ] = remark or other dose. This is a sample that favours compounds with a hit; in the whole collection about 10% have one here. Calls follow the shape of the dose curve; as a rule, active = well fitted curve in the direction sought with a large enough effect; inconclusive = small, poorly fitted or top-dose-only effect, or another doubt; inactive = no such curve, though single readings can be large; an effect the other way counts as inactive or inconclusive. Potency is read from the fitted curve at half-maximal effect.

SMILES | MCF10A rerep | ELG1 DNA repair | SW480 rereplic | Gal4-VP16 FLuc | RORg inh
COc1ccc(NC(C)=O)cc1NC(C)C(=O)Nc1ccc(F)cc1 (centres undefined) | -2.1% | -0.2% | 2.5% | 8.8% | -3.6%
Nc1nonc1-n1nnc(C(=O)N/N=C/c2ccccc2Cl)c1COc1ccc(F)cc1 | 8.6% | -11.5% | -13.4% | -9.3% | ?
COc1cccc(Cn2c(NCC(C)C)nc3c2c(=O)n(C)c(=O)n3C)c1 | ? | -18.4% | -5.9% | ? | 26.3%
CCCCNC(=O)CSc1nc(Cc2ccccc2)nc2ccccc12 | ? | -8.7% | 1.4% | -0.9% | ?
Cc1cccc(N=C2NC(=O)/C(=C/c3cccn3C)S2)c1C | ? | ? | -58.2% | -28.2% | 2.2%
O=C(COC(=O)/C=C/c1ccc(F)cc1)Nc1ccccc1-c1ccccc1 | -1.5% | ? | -4.1% | 1.7% | -6.3%[10 µM]
COc1ccc2c(-c3ccccc3)cc(SCC(=O)NC3CCS(=O)(=O)C3)nc2c1 (centres undefined) | 0.6% | -12.8% | -2.9% | -5.8% | 11.2µM*
CC(C)(C)S(=O)N1Cc2cn(Cc3ccccc3)c(=O)cc2[C@H]1CCO (some centres undefined) | 16.7% | · | -3.4% | · | ·
CCOC(=O)C1(CCOC)CCN(C(=O)c2ccccc2-c2cccc(C)c2)CC1 | 3.9% | 3.1% | -4.4% | -11.7% | 4.0%
COc1ccc(Cl)cc1C(=O)OCC(=O)NCCNC(=O)COC(=O)c1cc(Cl)ccc1OC | -1.2% | -8.9% | ? | 5.3% | -1.2%
CCN(c1ccc(NS(=O)(=O)c2cc(Cl)ccc2Cl)cc1)C(C)C | 23.1µM* | -1.8% | ? | -0.1% | ?
CCC(=O)NC(=S)Nc1ccc(NC(=O)c2ccco2)c(OC)c1 | 21.6% | -14.5% | 7.9% | ? | 12.6µM*
COC(=O)c1c(C)n(-c2ccccc2)c2ccc(O)cc12 | ? | ? | ? | 6.0% | -21.4%
Cc1cccc(/C=C\c2nc3ccccc3c(=O)[nH]2)c1 | 5.8µM* | ? | 20.6µM* | -28.4% | -34.2%
N#CCC(=O)N/N=C/c1cc(-c2ccccc2)n(-c2ccc(Cl)cc2)c1-c1ccccc1 | ? | -2.8% | ? | -4.2% | -0.1%
Cc1cccc(C)c1NC(=S)NC(C)CCc1ccccc1 (centres undefined) | 3.8% | -5.4% | 9.1% | 4.47µM* | 2.24µM*
CCn1cc(C(=O)O)c(=O)c2cnc(N3CCN(C(=S)NC(=O)c4ccc(F)c(F)c4)CC3)nc21 | -30.6% | 0.6% | -34.4% | ? | 2.51µM*
COc1cc(Cl)ccc1OCc1cc(C(=O)NCCCN2CCCC2=O)no1 | -3.7% | 6.3% | -6.5% | 5.2% | 15.3%
COc1ccc(-c2n[nH]c(=S)n2Cc2ccco2)cc1 | -11.6% | 4.1% | -0.9% | ? | 15.8µM*
O=C1CCC([N+](=O)[O-])C(c2cc(Br)ccc2F)N1 (centres undefined) | 0.1% | -16.8% | -2.6% | -2.1% | 2.1%
Cc1cc(-c2n[nH]c(=S)n2/N=C/c2cccc([N+](=O)[O-])c2)n[nH]1 | -3.8% | 2.3% | -4.1% | -11.7% | -16.0%
CCNC(=S)N1CCc2cc(OC)c(OC)cc2C1COc1ccc(F)cc1 (centres undefined) | -3.4% | ? | -1.2% | -1.1% | -30.2%
CCN(CC)S(=O)(=O)c1cccc(S(=O)(=O)c2cccc(S(=O)(=O)N(CC)CC)c2)c1 | ? | 8.91µM* | -3.6% | 0.8% | ?
CC1CCN(S(=O)(=O)c2ccc(NC(=S)NC(=O)c3ccc(Cl)cc3)cc2)CC1 | 1.4% | ? | -12.9% | 3.98µM* | 2µM*
Cc1c(C(=O)C(=O)NCc2cccs2)c2ccccc2n1C | -2.1% | -5.1% | 1.6% | ? | 36.6%
SMILES | MCF10A rerep | ELG1 DNA repair | SW480 rereplic | Gal4-VP16 FLuc | RORg inh
O=c1c2c(nc3cc(-c4cccc(Cl)c4)[nH]n13)CCC2 | ? | ? | 10.7% | -26.0% | ?
COc1cccc2cc(C(C)N(CCCN3CCOCC3)C(=S)Nc3ccc(C)c(C)c3)oc12 (centres undefined) | 1.8% | 4.7% | -11.2% | ? | 11.2µM*
CC(=O)c1ccc(NC(=S)NC(C)CCc2ccccc2)cc1 (centres undefined) | 6.7% | 20.9% | i[1.84 µM] | 20µM* | 7.94µM*
COc1ccc2nc(C)cc(N3CCN(c4ccccc4)CC3)c2c1 | -9.2% | -13.0% | 6.2% | -14.0% | 14.1µM*
COc1cc([N+](=O)[O-])cc(/C=N/NC(=O)Cn2cncn2)c1O | 16.4µM* | ? | -2.4% | -3.8% | ?
Cc1ccccc1NC1=C(Cl)C(=O)OC1OC(=O)c1ccco1 (centres undefined) | 4.6% | 6.9% | -3.0% | -27.7% | 10µM*
